Compound activity as filed in PubChem.
HEK293 tox: kills HEK 293 cells; HEK 293 viability, ATP luminescence (CellTiter-Glo), 48-72 h; Potency, µM (series often up to 115 µM), for the others: at the highest dose activity change, negative = cytotoxicity, most hits filed as inhibitors; hit rate 6.6% among 94,000; also: % is scaled to controls: 0 for no effect and ±100 for the full control effect; nearly all actives have a fitted effect of over 60% in size
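Luminescence from cellular ATP, measured with CellTiter-Glo, indicates HEK 293 viability. Cells plated at 250 cells/well are treated with compound for 48 or 72 hr at 37 degree Celsius before reagent addition.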
FLuc inh-1: Photinus pyralis luciferase inhibition | hit rate 2.5% among 76,000 | Potency, µM (top dose mostly 115 µM), actives largely listed as inhibitors | purified P. pyralis luciferase, luminescence, biochemical | P08659; also: % is scaled to controls: 0 for no effect and ±100 for the full control effect; nearly all actives have a fitted effect of over 65% in size
Target sequence (P08659 whole entry, looked up): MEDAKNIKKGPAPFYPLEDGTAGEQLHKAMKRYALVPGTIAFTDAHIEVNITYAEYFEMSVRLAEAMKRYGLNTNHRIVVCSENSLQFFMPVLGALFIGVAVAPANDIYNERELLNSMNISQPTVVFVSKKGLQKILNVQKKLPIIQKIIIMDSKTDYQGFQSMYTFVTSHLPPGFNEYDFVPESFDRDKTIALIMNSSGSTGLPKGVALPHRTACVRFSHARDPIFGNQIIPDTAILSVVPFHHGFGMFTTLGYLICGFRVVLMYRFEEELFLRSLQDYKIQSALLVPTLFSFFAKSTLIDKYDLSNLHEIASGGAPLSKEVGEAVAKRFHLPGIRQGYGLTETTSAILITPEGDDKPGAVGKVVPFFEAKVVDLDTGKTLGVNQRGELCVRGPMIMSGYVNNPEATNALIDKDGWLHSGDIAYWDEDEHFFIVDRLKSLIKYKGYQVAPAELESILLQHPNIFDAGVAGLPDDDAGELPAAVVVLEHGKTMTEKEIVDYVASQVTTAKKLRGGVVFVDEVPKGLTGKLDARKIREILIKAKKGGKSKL
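Cell-free enzyme assay, 10nM P. pyralis luciferase, luciferin and ATP each at 10uM. Inhibition profiled over a 6-point titration, read as luminescence.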
NIH3T3 tox: cytotoxic compounds in NIH 3T3 cells | NIH 3T3 viability, CellTiter-Glo ATP luminescence, 48-72 h | Potency, µM (titrated, usually from 96.7 µM), inactives show top-dose activity change, negative = cytotoxicity, hits mostly inhibitors | hit rate 4.3% among 94,000; also: % is scaled to controls: 0 for no effect and ±100 for the full control effect; nearly all actives have a fitted effect of over 55% in size
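Cytotoxicity is measured as loss of cellular ATP: NIH 3T3 cells (400/well) are exposed to compound for 48 or 72 hr at 37 °C, then CellTiter-Glo luminescence is imaged after 10 min at room temperature.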
hNpr1 antagonist: human Npr1 receptor antagonism | hit rate 1.6% among 76,000 | HEK293 hNpr1 GloSensor cGMP, ANP-stimulated luminescence | P16066 | Potency, µM (highest dose often 46.3 µM), for the others: top-dose activity change, negative = inhibition, actives largely listed as inhibitors; calls by dose curve; also: % is scaled to controls: 0 for no effect and ±100 for the full control effect; nearly all actives have a fitted effect of over 60% in size
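HEK293 cells stably expressing human Npr1 and cGMP GloSensor pGS-40F, loaded 2 h with 2% GloSensor reagent, given compound 30 min at room temperature. Luminescence read before and 20 min after 0.1 nM hNppA.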
GPT2 inhibitor: blocks human glutamate pyruvate transaminase 2; Q8TD30; Recombinant GPT2, coupled pyruvate oxidase/HRP Amplex Red fluorescence; Potency, µM (titrated, usually from 57.7 µM), without a hit: at the top dose activity change, negative = inhibition, most hits filed as inhibitors; hit rate 0.25% among 100,000; also: % is scaled to controls: 0 for no effect and ±100 for the full control effect; nearly all actives have a fitted effect of over 60% in size
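Recombinant GPT2 (10ng/uL) with 250uM a-KG and 2mM L-alanine, 30 min at room temperature, in HEPES pH 7.5 buffer. Pyruvate detected by pyruvate oxidase/HRP/Amplex Red fluorescence after 30 min in the dark; AOA (50uM) as positive control.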
FLuc SDR no ATP: stabilizes firefly luciferase without ATP; shares compounds with FLuc inh-1; Purified FLuc-C-HiBiT, Nano-Glo HiBiT luminescence, no ATP; Potency, µM (highest dose often 32.7 µM), inactives show at the top dose activation (signal gain), actives largely listed as activators; hit rate 7.8% among 1,300; also: nearly all actives have a fitted effect of over 55% in size
FLuc SDR ATP: binders stabilizing firefly luciferase, plus ATP. Potency, µM (series often up to 32.7 µM), for the others: at the top dose activation (gain of signal), hits mostly activators. hit rate 8.7% among 1,300. shares compounds with FLuc inh-1. purified FLuc-C-HiBiT + ATP, HiBiT complementation luminescence. AID 1963319;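 also: signal reports ligand binding via conformational change of the enzyme rather than luciferase catalysis; % of control where 0% means no effect; nearly all actives have a fitted effect of over 55% in size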
FLuc inh-2: blocks firefly luciferase enzymatic activity; hit rate 42% among 1,300; Potency, µM (titrated, usually from 32.7 µM), inactives show at the highest dose activity change, negative = inhibition, usual class: inhibitors; purified FLuc-C-HiBiT enzyme, luciferin luminescence; shares compounds with FLuc inh-1; also: % is scaled to controls: 0 for no effect and ±100 for the full control effect; nearly all actives have a fitted effect of over 70% in size
The depositor's hits bear a star; [ ] = another dose, or the depositor's remark. Rows were chosen to be rich in hits. Some 10% of all compounds tested hit in one or more screens of this group. Unless noted, calls follow the shape of the dose curve; as a rule, active = well fitted curve in the direction sought with a large enough effect; inconclusive = small, poorly fitted or top-dose-only effect, or another doubt; inactive = no such curve, though single readings can be large; an effect the other way counts as inactive or inconclusive. Potency is read from the fitted curve at half-maximal effect.

What do the screens show for `COc1cccc(C(=O)NCCn2ccn3nc(-c4ccc(C)c(C)c4)cc3c2=O)c1OC`?
HEK293 tox: inconclusive; FLuc inh-1: 5.6µM*; NIH3T3 tox: -23%; hNpr1 antagonist: -12%; GPT2 inhibitor: inactive; FLuc SDR no ATP: 23%; FLuc SDR ATP: 17%; FLuc inh-2: 7.9µM*

Results for Cc1cncc(C(=O)N2CCOc3c(O)cc(-c4nc5ccccc5s4)cc3C2)c1 ?
HEK293 tox: 40µM*; FLuc inh-1: inconclusive; NIH3T3 tox: inconclusive; hNpr1 antagonist: -6%; GPT2 inhibitor: -23%; FLuc SDR no ATP: 12%; FLuc SDR ATP: 8%; FLuc inh-2: -11%

Results for COc1cc(NC(=O)c2ccc(-c3ncn[nH]3)cc2)ccc1NC(=O)C(C)(C)C ?
HEK293 tox: 25µM*; FLuc inh-1: 11µM*; NIH3T3 tox: inconclusive; hNpr1 antagonist: -14%; GPT2 inhibitor: inactive; FLuc SDR no ATP: 18%; FLuc SDR ATP: 12%; FLuc inh-2: inconclusive

Results for Cc1ccc(-c2nc(-c3ccccn3)no2)cc1Cl ?
FLuc SDR no ATP: 4.4µM*; FLuc SDR ATP: inconclusive; FLuc inh-2: 0.62µM*

Results for COC(=O)c1ccc2nc(CO[C@H]3CN(Cc4cn(C)c5ccccc45)C[C@H]3F)[nH]c2c1 ?
HEK293 tox: inconclusive; FLuc inh-1: inactive; NIH3T3 tox: inconclusive; hNpr1 antagonist: -17%; GPT2 inhibitor: -21%

What do the screens show for `O=C(Nc1ccccc1-c1nc2ccccc2s1)c1ccccc1F`?
FLuc SDR no ATP: 10%; FLuc SDR ATP: 9%; FLuc inh-2: -6%

Results for C/C(=C\c1ccccc1)CN1CCC2(CC1)Cc1ccccc1CNC2=O ?
HEK293 tox: inconclusive; NIH3T3 tox: inconclusive; GPT2 inhibitor: 1%

What do the screens show for `COc1cccc(C(=O)N2CCN(c3ccc4nnc(C5CC5)n4n3)CC2)c1`?
HEK293 tox: -9%; NIH3T3 tox: -25%

What do the screens show for `O=C(N1c2ccccc2CC1c1noc(C2CCOCC2)n1)C1(c2ccccc2)CC1` (stereo unspecified)?
HEK293 tox: inconclusive; FLuc inh-1: 8.9µM*; NIH3T3 tox: -23%; hNpr1 antagonist: -21%; GPT2 inhibitor: 3%; FLuc SDR no ATP: 19%; FLuc SDR ATP: 14%; FLuc inh-2: inconclusive

What do the screens show for `Cc1cn2nc(C(=O)NC3CCCCCC3)cc2c(N2CCCC2)n1`?
HEK293 tox: -1%; FLuc inh-1: inactive; NIH3T3 tox: -2%; hNpr1 antagonist: 0%; GPT2 inhibitor: -1%

What do the screens show for `COc1ccc(-c2cc(C(=O)NCc3cccc(Cl)c3)c3cnn(C)c3n2)cc1`?
HEK293 tox: -25%; NIH3T3 tox: inconclusive; GPT2 inhibitor: -12%

Results for CCNC(=O)N[C@@H]1C=C[C@@H](c2c(C)nn(-c3ccc(C(F)(F)F)cc3)c2C)C1 ?
HEK293 tox: 22µM*; FLuc inh-1: 1.6µM*; NIH3T3 tox: inconclusive; hNpr1 antagonist: 25µM*; GPT2 inhibitor: -25%[88.5 µM]; FLuc SDR no ATP: 25%[49.3 µM]; FLuc SDR ATP: inconclusive; FLuc inh-2: 14µM*

Results for C=CCOCC(O)CN1CCC(=O)N(Cc2ccccc2)Cc2cc(F)ccc21 (stereo unspecified) ?
HEK293 tox: inconclusive; NIH3T3 tox: -29%

What do the screens show for `COC(=O)CCNC(=O)C1c2ccccc2C(=O)N(C2CCCCC2)C12CCCCC2` (stereo unspecified)?
HEK293 tox: inconclusive; FLuc inh-1: inactive; NIH3T3 tox: -21%; hNpr1 antagonist: 4%; GPT2 inhibitor: -1%

What do the screens show for `COc1ccc(-c2cn3nc(N4CCCC(C(=O)NCc5ccccc5OC)C4)sc3n2)cc1` (stereo unspecified)?
FLuc SDR no ATP: 15%; FLuc SDR ATP: 13%; FLuc inh-2: inconclusive

What do the screens show for `O=C(Nc1ccc(O)c(-c2nc3ccccc3s2)c1)c1cc2ccccc2o1`?
FLuc SDR no ATP: 14%; FLuc SDR ATP: 10%; FLuc inh-2: -1%

Results for Nc1nccc(-c2c(-c3ccc(F)cc3)ncn2C2CCNCC2)n1 ?
FLuc SDR no ATP: 15%; FLuc SDR ATP: 8%; FLuc inh-2: 3%

How did Fc1ccc(Nc2nc(-c3ccccc3)no2)cc1 do in these assays?
HEK293 tox: inconclusive; FLuc inh-1: 3.2µM*; NIH3T3 tox: inconclusive; hNpr1 antagonist: inconclusive; GPT2 inhibitor: inactive; FLuc SDR no ATP: 22%; FLuc SDR ATP: 18%; FLuc inh-2: 6.2µM*

What do the screens show for `Cc1ccc(-c2ccccc2CN2CCN(C(=O)C3CC3)CC2)cc1Cl`?
HEK293 tox: inconclusive; NIH3T3 tox: inconclusive; GPT2 inhibitor: -16%

What do the screens show for `COc1cccc([S+](=O)([O-])NC2CCCN(c3ccc4nnc(C)n4n3)C2)c1` (stereo unspecified)?
HEK293 tox: 4%; NIH3T3 tox: -28%

How did CC(CNC(=O)C1CCN(C(=O)c2ncn3c2COC(c2ccccc2)C3)CC1)c1ccccc1 (stereo unspecified) do in these assays?
HEK293 tox: -16%; FLuc inh-1: 3.5µM*; NIH3T3 tox: -21%; hNpr1 antagonist: -14%; GPT2 inhibitor: inactive; FLuc SDR no ATP: 11%; FLuc SDR ATP: 1.6µM*; FLuc inh-2: 2.5µM*

What do the screens show for `CN1CC2(CCOC2)N(C2CCN(C(=O)C3CCCC3)CC2)C1=O` (stereo unspecified)?
HEK293 tox: -2%; NIH3T3 tox: -12%; GPT2 inhibitor: -7%

How did COc1ccc(C(=O)Nc2ccc3n(c2=O)C[C@H]2C[C@@H]3CN(C(=O)CCCC(=O)O)C2)cc1 do in these assays?
HEK293 tox: 3%; FLuc inh-1: 13µM*; NIH3T3 tox: 1%; hNpr1 antagonist: 4%; GPT2 inhibitor: 3%; FLuc SDR no ATP: inconclusive; FLuc SDR ATP: 19%; FLuc inh-2: inconclusive

Results for COc1cccc(C(=O)NCCn2ccn3nc(-c4ccc(C)cc4C)cc3c2=O)c1OC ?
HEK293 tox: inconclusive; FLuc inh-1: 5.6µM*; NIH3T3 tox: inconclusive; hNpr1 antagonist: -5%; GPT2 inhibitor: inactive; FLuc SDR no ATP: 31%; FLuc SDR ATP: 19%; FLuc inh-2: 9.9µM*

Results for Cc1ccc(Cl)cc1-n1ncc2c(N3CCC(C)CC3)ncnc21 ?
FLuc SDR no ATP: 13%; FLuc SDR ATP: 8%; FLuc inh-2: -8%
